Compound activity deposited in PubChem BioAssay by National Center for Advancing Translational Sciences (NCATS).
In the library only some 19% were active in any assay of this set; here they are far more common.
DT40 TDP1 no CPT – qHTS for Inhibitors of human tyrosyl-DNA phosphodiesterase 1 (TDP1): qHTS in cells in absence of CPT. DT40 Tdp1-/- hTDP1 cells, no CPT, ATP luminescence, 48 h. Potency, µM (series often up to 46.2 µM), for the others: at the top dose activity change, negative = growth inhibition, most hits filed as inhibitors. 15% of 420,000 active. AID 686978, 2013; further: potency means the concentration at half of the fitted maximal effect; nearly all actives have a fitted effect of over 55% in size
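Cells were dispensed at 400 per well, compounds added by pin tool, plates incubated ≥48 hr at 37 °C, then CellTiter-Glo added for 30 min at room temperature before luminescence reading. Line: DT40 Tdp1-/- complemented with hTDP1; camptothecin omitted.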
ELG1 repair inh – inhibitors of ELG1-dependent DNA repair in HEK293T cells. HEK293T ELG1-luciferase reporter, luminescence, 16 h; DNA damage induced by 5-fluorouridine. Potency, µM (highest dose often 46.1 µM), for the others: at the top dose activity change, negative = inhibition, usual class: inhibitors. 2.3% of 330,000 active; further: potency means the concentration at half of the fitted maximal effect; nearly all actives have a fitted effect of over 55% in size
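Overnight (16 hr) co-exposure of 2,000 cells/well to 5-fluorouridine and compound at 37 °C preceded detection. Luciferase was quantified via ONE-Glo luminescence; loss of signal denotes inhibition.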
IL1B secr inh – inflammasome signaling inhibition, IL-1 beta readout; activity change, % at 57.5 µM; THP-1 LPS/ATP IL-1B secretion, AlphaLISA, 16 h; hits give low values; AID 743279; 4.7% of 360,000 active; in the data active means activity change below about -50%; inconclusive means mostly about -30% to -49%
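Secreted IL-1B measured by AlphaLISA bead assay after 16 h compound exposure of THP-1 cells; compounds (final up to 57.5 uM) added 1 h before LPS (250 ng/mL) and ATP (1.25 mM) stimulation; lower signal means less secretion.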
DT40 TDP1 CPT – growth inhibition of DT40 Tdp1-/-;hTDP1 cells with camptothecin (screen for TDP1 inhibitors); chicken DT40 Tdp1-/-;hTDP1 cells + 20 nM CPT, ATP luminescence, 48 h; Potency, µM (titrated, usually from 46.2 µM), inactives show at the top dose activity change, negative = growth inhibition, hits mostly inhibitors; 12% of 420,000 active; AID 686979; further: potency means the concentration at half of the fitted maximal effect; nearly all actives have a fitted effect of over 55% in size
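Cell growth measured by CellTiter-Glo luminescence after a minimum 48 h, 37 C compound exposure with 20 nM CPT in Tdp1-knockout DT40 cells stably expressing hTDP1, seeded 400/well; qHTS titration format.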
HT1080 IDH1KD tx – HT-1080 IDH1 knockdown cell toxicity (counter line); HT-1080 IDH1 knockdown viability, ATP luminescence, 48 h; Potency, µM (top dose mostly 46.1 µM), inactives show at the highest dose activity, negative = toxicity, usual class: cytotoxic; 2% of 360,000 active;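 further: potency means the concentration at half of the fitted maximal effect; 0% = DMSO wells and -100% = cell-free medium wells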
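Luminescent ATP read-out (CellTiter-Glo, 10 min at room temperature) after 48 h compound exposure at 37 °C gave viability of IDH1-knockdown HT-1080 cells. Activity was normalised to DMSO and cell-free wells, then fitted as concentration-response curves.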
HT1080-NT tox – kills 2HG-producing HT-1080-NT fibrosarcoma cells. HT-1080-NT fibrosarcoma viability, CellTiter-Glo ATP luminescence, 48 h. Potency, µM (doses to about 46.1 µM), inactives show at the highest dose activity, negative = less viability, usual class: cytotoxic. 1.6% of 360,000 active. AID 686970;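 further: NT is the 2HG producing partner of a matched IDH1 knockdown line; potency means the concentration at half of the fitted maximal effect; 0% = DMSO-treated cells and -100% = media-only wells without cells; nearly all actives have a fitted effect of over 55% in size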
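Fibrosarcoma NT cells, 750 per well in 5% FBS RPMI, were exposed to compound for 48 hours. Viability: CellTiter-Glo luminescence.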
An asterisk follows results filed as active; ? = inconclusive; . = no result given; ! = not active in a repeat. Unless noted, the call rests on the fitted dose curve; in most records, active means well fitted curve in the direction sought with a large enough effect; inconclusive means small, poorly fitted or top-dose-only effect, or another doubt; inactive means no such curve, though single readings can be large; an effect the other way counts as inactive or inconclusive. Unless noted, on the % scale 0 is the no-effect control and ±100 the full control effect.

SMILES	DT40 TDP1 no CPT	ELG1 repair inh	IL1B secr inh	DT40 TDP1 CPT	HT1080 IDH1KD tx	HT1080-NT tox
CCOc1cc(-c2nc(-c3ccc(C)nc3OC)no2)cc(OCC)c1OCC	?	5%	0	?	11%	1%
O=C(NCc1cccc(F)c1)c1ccc2nc(CCc3ccccc3)oc2c1	?	.	.	21µM*	.	.
C/C(=N\NC(=O)c1ccccc1NC(=O)c1ccc(Cl)cc1)c1ccncc1	1.2µM*	?	35	0.92µM*	1.3µM*	0.52µM*
FC(F)(F)c1nnc(N2CCN(c3ccc(Cl)cc3)CC2)s1	-6%	0%	?	0%	15%	12%
CN(Cc1ccc(Cl)c(Cl)c1)C(=O)CN1C(=O)NC2(CCCC2)C1=O	-2%	9%	-5	-22%	-14%	0%
O=c1oc(-c2ccc([N+](=O)[O-])cc2)nc2ccc(O)cc12	-16%	5%	-68*	-2%	-3%	0%
Cc1ccc2ccccc2c1C(O)c1ncc(-c2ccc(Cl)cc2)[nH]1 (stereo not given)	8.2µM*	.	13	?	?	?
COC(=O)c1ccc(C(=O)OC)c(NC(=O)c2cc3nc(-c4ccc(C)cc4)cc(C(F)(F)F)n3n2)c1	0%	.	.	-4%	.	.
COC(=O)c1ccc(CSC2=NC[C@@H]3[C@@H]4C(=O)N(C)C(=O)[C@@H]4[C@](Cc4ccccc4)(C(=O)OC)N23)cc1	?	3%	-7	16µM*	-2%	-11%
COc1ccc2nc(SCC(=O)NC3CCCCC3C)[nH]c2c1 (stereo not given)	9.2µM*	-19%	0	16µM*	?	?
CCCCOc1ccc(C(O)C(CN2CCCCC2)c2ccccc2)cc1 (stereo not given)	23µM*	-3%	?	23µM*	-13%	-14%
COc1ccc(S(=O)(=O)Cc2ccc(C(=O)NCc3cccnc3)o2)cc1	?	15µM*	40	?	-10%	-4%
COc1cc(OC)c(NC(=O)c2cc3ccccc3cc2O)cc1Cl	?	.	-78*	10µM*	-9%	-11%
COc1ccccc1NC(=O)CSc1nc2nccnc2c(=O)n1CCc1c[nH]c2ccccc12	15µM*	.	.	18µM*	.	.
O=C(NCc1ccco1)c1cc(S(=O)(=O)N2CCCc3ccccc32)ccc1Cl	13µM*	-10%	0	15µM*	0%	-3%
COc1cccc(NC(=O)CCc2nc3c(C)nn(-c4ccc(C)cc4)c3n(C)c2=O)c1	-8%	.	.	-1%	.	.
Cn1cnnc1SCC(=O)N1CCN(C(=O)c2ccco2)CC1	-1%	0%	0	23%	22%	19%
N=C(C[C@@H](O)COc1ccccc1-c1ccccc1)N1CCCCC1	3.8µM*	.	.	3µM*	.	.
Cc1cccc(NC(=O)[C@H](Cc2ccccc2)NC(=O)OCc2ccccc2)c1	?	2%	0	-17%	-3%	-5%
Cc1cc(=O)oc2cc(OCC(=O)NCCCn3ccnc3)ccc12	-8%	3%	-8	18%	0%	-5%
CCn1cc(NC(=O)CCl)c(C)n1	.	-8%	.	.	.	.
